# Source: PubChem BioAssay AID588511 (Johns Hopkins Ion Channel Center, 2011)
# In all, about 310,000 compounds went through this assay and about 3,600 (1.2%) were called active.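 Rule for the calls: active = ratio plate-corrected score three or more library SD toward inhibition, starting fluorescence score within five deviations; inactive = the rest.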 Only a selection was taken, and actives are over-represented in it overall.
# Target: Anoctamin-1 (Mus musculus) (UniProt Q8BHY3)
# Assay: blockers of mouse ANO1 Ca-activated Cl channel – cell-based, HTS, primary screen (AID 588511);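 for normalized B-score (activity score, 25-100; higher = stronger inhibition): score derived from kinetic fluorescence span divided by baseline fluorescence per well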
# Conditions: HEK293 TMEM16A/YFP iodide influx fluorescence, ionomycin; at 10 µM
# Anoctamin-1 (Mus musculus), sequence (Q8BHY3 whole entry, looked up): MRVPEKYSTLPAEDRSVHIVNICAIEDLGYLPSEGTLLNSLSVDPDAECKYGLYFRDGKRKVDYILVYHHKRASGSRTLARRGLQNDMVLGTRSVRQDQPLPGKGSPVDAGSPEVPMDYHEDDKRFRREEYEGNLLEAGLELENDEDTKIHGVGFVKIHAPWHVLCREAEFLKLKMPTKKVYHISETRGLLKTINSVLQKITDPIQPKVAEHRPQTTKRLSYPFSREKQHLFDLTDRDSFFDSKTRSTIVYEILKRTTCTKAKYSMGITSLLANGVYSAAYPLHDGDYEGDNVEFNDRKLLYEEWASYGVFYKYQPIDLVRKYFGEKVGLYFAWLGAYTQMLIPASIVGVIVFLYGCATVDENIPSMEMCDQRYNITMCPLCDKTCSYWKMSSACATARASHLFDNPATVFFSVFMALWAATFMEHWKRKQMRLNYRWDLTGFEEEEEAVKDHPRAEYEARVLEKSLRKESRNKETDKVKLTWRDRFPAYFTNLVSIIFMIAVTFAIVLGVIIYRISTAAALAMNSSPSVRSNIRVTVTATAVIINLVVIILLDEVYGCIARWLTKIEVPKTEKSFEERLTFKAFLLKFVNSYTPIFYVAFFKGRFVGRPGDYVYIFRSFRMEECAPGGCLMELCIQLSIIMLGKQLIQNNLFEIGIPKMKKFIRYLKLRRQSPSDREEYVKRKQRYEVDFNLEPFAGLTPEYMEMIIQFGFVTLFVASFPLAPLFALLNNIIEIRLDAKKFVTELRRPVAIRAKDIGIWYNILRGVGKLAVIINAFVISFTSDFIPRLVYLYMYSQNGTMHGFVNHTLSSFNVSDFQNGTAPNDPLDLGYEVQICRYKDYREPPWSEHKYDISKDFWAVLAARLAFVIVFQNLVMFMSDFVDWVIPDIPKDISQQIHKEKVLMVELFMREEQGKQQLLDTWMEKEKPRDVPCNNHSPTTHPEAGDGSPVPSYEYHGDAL
row,Compound,"normalized B-score (activity score, 25-100; higher = stronger inhibition)"
1,Cc1ccc(C)c(N2CCN(C(=O)CCCCCn3c(=S)[nH]c4ccc(N5CCOCC5)cc4c3=O)CC2)c1,inactive
2,O=C(O)c1ccc(Cn2c(=S)[nH]c3cc(Cl)ccc3c2=O)cc1,inactive
3,Cc1ccc2c(c1)N(CC(=O)NCCCN1CCCCC1)C(=O)c1cccnc1O2,inactive
4,COc1ccc(NC(=S)NCc2cccs2)c(OC)c1,inactive
5,CCOC(=O)c1oc2ccccc2c1NC(=O)c1cccs1,25 (active)
6,Cc1nc(C)c(-c2csc(NCCc3ccccc3)n2)s1,100 (active)
7,O=C(CNC(=O)c1ccccc1)Oc1ccc([N+](=O)[O-])cc1,inactive
8,COC(=O)c1cc(OCC(=O)NC2CCCc3ccccc32)cc(C(=O)OC)c1 (stereo not drawn),inactive
9,Cc1cccc(-c2nc(CS(=O)CC(=O)NC(C)CCc3ccccc3)c(C)o2)c1 (stereo not drawn),inactive
10,O=C(CSc1nnnn1-c1ccc(O)cc1)c1ccc(F)cc1,inactive
11,Clc1ccccc1SCc1nc2ccccc2[nH]1,inactive
12,COc1ccccc1CNC(=O)CNC(=O)c1cn(-c2ccccc2OC)c(=O)c2ccccc12,inactive
13,C#CCO[C@@H]1C[C@H](n2cnc3c(=O)[nH]c(NC(=O)C(C)C)nc32)O[C@@H]1CO,inactive
14,CCCCn1ccnc1C(=O)c1cccc(S(=O)(=O)N2c3ccccc3CC2C)c1 (stereo not drawn),25 (active)
15,Cc1ccc2cc(C)c(N3CCN(c4ccc(F)cc4)CC3)nc2c1,inactive
16,O=C(COC(=O)[C@H](Cc1ccccc1)NC(=O)c1cccs1)Nc1cc(F)ccc1F,inactive
17,Cc1cccc(C)c1NC(=O)c1ccc(CN2CCc3ccccc3C2)cc1,inactive
18,COc1ccc(-c2nnc(NC(=O)CS(=O)(=O)c3ccc(Cl)cc3)o2)c(OC)c1,inactive
19,O=C(/C=C/c1ccc(F)cc1)Nc1cccc(S(=O)(=O)Nc2cccc(C(F)(F)F)c2)c1,inactive
20,CC(C)C[C@@H](COc1ccccc1)N1CCN(CC(C)C)CCC1=O,inactive
21,CC1CCN(C(=O)CN(c2ccc(Oc3ccccc3)cc2)S(C)(=O)=O)CC1,inactive

row,Compound,"normalized B-score (activity score, 25-100; higher = stronger inhibition)"
1,O=S(=O)(NCc1ccc(Cl)cc1Cl)c1cccs1,inactive
2,Cc1ccc2c(c1)N(CC(=O)N1CCCc3ccccc31)C(=O)C(C)O2 (stereo not drawn),100 (active)
3,CN(C)CCOc1ccc(Cl)cc1C(C)(C)C,inactive
4,Clc1ccc(-c2nc3ccccn3c2CN2CCSCC2)cc1,inactive
5,CC12CCC(C(=O)N(c3cccc(Cl)c3)C1=O)C2(C)C (stereo not drawn),inactive
6,COc1ccc(S(=O)(=O)N(CCCN2CCCC2=O)Cc2cc3c(C)ccc(C)c3[nH]c2=O)cc1,inactive
7,CN(C)c1cc[n+](Cc2ccccc2)cc1,25 (active)
8,O=C(CCS(=O)(=O)c1ccc2c(c1)NC(=O)CS2)NCc1ccccc1Cl,inactive
9,O=S(=O)(NC1CC2CCC1C2)c1ccc(Cl)cc1 (stereo not drawn),inactive
10,CC(=O)Nc1ccc(C(=O)OCC(=O)Nc2ccc([N+](=O)[O-])cc2C(F)(F)F)cc1,inactive
11,Cc1ccc(NC(=O)c2nc[nH]c2C(=O)N[C@@H](CCCCNC(=O)OC(C)(C)C)C(=O)OC(C)(C)C)cc1,inactive
12,CC1(C)CCc2nc(SCc3ccccc3)c(C#N)cc2C1,inactive
13,C=CCn1c(SCC(=O)Nc2nc3ccccc3s2)nnc1-c1ccccc1O,100 (active)
14,N#Cc1c(-c2ccccc2)nc(SCc2cccc(C(F)(F)F)c2)[nH]c1=O,100 (active)
15,COc1ccc(OC)c2sc(NC(=O)C3COc4ccccc4O3)nc12 (stereo not drawn),inactive
16,CC(C)Oc1ccc(/C=C(\NC(=O)/C=C/c2ccco2)C(=O)NCCc2nc3ccccc3[nH]2)cc1,inactive
17,Cc1ccc(-n2ncc3c(=O)[nH]cnc32)c(C)c1,inactive
18,OCCn1c(-c2ccccc2)csc1=Nc1ccccc1,25 (active)
19,CCC(=O)Nc1nc2ccccc2n1Cc1ccccc1C,inactive
20,COc1ccc(S(=O)(=O)N2CCCCC2)cc1NC(=O)C1CC(=O)N(c2ccc3c(c2)OCCO3)C1 (stereo not drawn),inactive
21,COc1cccc(CNC(=O)c2cccnc2Sc2ccc(Cl)cc2)c1,inactive

row,Compound,"normalized B-score (activity score, 25-100; higher = stronger inhibition)"
1,O=C(NCc1ccc(F)cc1)C(c1ccccc1)N(C(=O)c1csnn1)C1CC1 (stereo not drawn),inactive
2,COC(c1ccccc1)(c1ccccc1)C(Oc1nc(C)cc(C)n1)C(=O)O (stereo not drawn),inactive
3,N=c1oc2ccccc2cc1C(=O)NCc1ccccc1,inactive
4,CCCCOC(=O)CCCc1ccc([N+](=O)[O-])cc1[N+](=O)[O-],inactive
5,COC(=O)CSc1nc2c(c(C3CC=CCC3)c1C#N)CCC2 (stereo not drawn),inactive
6,Cc1ccc(O)c(/C=N/NC(=O)COc2ccc3c(C)cc(=O)oc3c2)c1,inactive
7,Cc1ccc(C2C3=C(Nc4[nH]n(-c5ccccc5)c(=O)c42)c2ccccc2C3=O)cc1 (stereo not drawn),inactive
8,O=C(Nc1ccnn1C1CCN(C/C=C/c2ccc(F)cc2)CC1)C1CCCC1,inactive
9,Cc1ccc(CN(C)CC(=O)Nc2cccc([N+](=O)[O-])c2)o1,inactive
10,COc1ccc(S(=O)(=O)N2CCCCCC2)cc1C(=O)N(C)Cc1cccc(OC)c1OC,inactive
11,CCCn1c(C(C)Nc2nc(-c3ccc(C)cc3)cs2)nc2cc(Cl)c(N3CCCCC3)cc21 (stereo not drawn),inactive
12,CC(C)OCCCNc1ncnc2c1[nH]c1ccc(F)cc12,100 (active)
13,FC(F)(F)c1cccc(NC(=S)Nc2cccc(Cl)c2)c1,100 (active)
14,CC(C)NS(=O)(=O)c1ccc(NC(=O)C2CCCCC2)cc1,inactive
15,CCC(C)c1ccccc1N1CC(C(=O)N2CCN(S(=O)(=O)c3ccc(F)cc3)CC2)CC1=O (stereo not drawn),inactive
16,Cc1nc(CNS(=O)(=O)c2cccnc2)cs1,inactive
17,O=C(CSc1nc(=O)n2ccccc2n1)Nc1ccc2c(c1)OCCO2,inactive
18,Cc1ccccc1CSc1nnc(CCCCCNC(=O)OC(C)(C)C)o1,100 (active)
19,COC(=O)c1ccc(NC(=O)c2ccccc2NS(=O)(=O)c2ccccc2)cc1,100 (active)
20,Cc1ccc(SCC(=O)c2cc(C)c(OC(=S)N(C)C)c(C)c2)cc1,100 (active)
21,CSc1nnc2c(n1)OC(c1cn(C)c3ccccc13)N(C(C)=O)c1ccccc1-2 (stereo not drawn),inactive
